Experimental data: PubChem BioAssay (EPA / NIEHS)
More than one record can exist for a structure, and the calls need not agree. The source made the active and inactive calls. Rule for the calls: active = hit-call score of the fitted dose curve at least 0.9, where 1 is the maximum; inactive = score below 0.9.

read-out: Cytochrome P450 3A4 (Homo sapiens) (UniProt P08684); assay: LTEA_HepaRG_CYP3A4: Life Technologies and Expression Analysis (LTEA) Assay for CYP3A4 using HepaRG (AID 2283487); conditions: mRNA level, 48 h; actives raise or lower the signal
Description: LTEA_HepaRG is a cell based, multiplexed-readout assay that uses HepaRG, a human liver cell line, with measurements taken at 48 hours after chemical dosing on a 96-well plate.LTEA_HepaRG_CYP3A4 is one of 102 assay component(s) measured in the LTEA HepaRG cell culture assay. It is a marker of NR mediated metabolism.Data from the assay component LTEA_HepaRG_CYP3A4 was analyzed into 1 endpoint. This assay endpoint, LTEA_HepaRG_CYP3A4, was analyzed with bidirectional fitting relative to DMSO as the negative control and baseline of activity. Using a type of inducible reporter, measures of mRNA induction for gain or loss-of-signal activity can be used to understand regulation of transcription factor activity. To generalize the intended target to other relatable targets, this assay endpoint is annotated to the cyp intended target family, where the subfamily is xenobiotic metabolism.
A total of 1060 chemcials from the ToxCast library were tested in eight-point concentration-response experiments. Cell culture and cytotoxicity assays were conducted at Thermo Fisher Scientific's Custom Services facility (Madison, WI). A single lot of human HepaRG cells (Thermo Fisher Scientific, Frederick, MD) was used for the cell culture experiments. 96-well format collagen type I coated plates of human HepaRG cells were prepared using established methods. Briefly, cryopreserved HepaRG cells were thawed, plated at a density of approximately 100,000 cells/well in HepaRG Thaw, Plate, and General Purpose media (HPRG770, Thermo Fisher Scientific), and incubated for 48 hours. 0.5% DMSO was selected as vehicle control to balance the requisite need of DMSO in HepaRG cultures to maintain differentiation (for example, baseline metabolism, proportions of hepatocytes vs. cholangiocytes), while enabling further hepatic receptor pathway activation (for example, PXR and CAR) in response to chemical exposure. 48 hours after plating, the culture medium was replaced with HepaRG Serum-Free Incudtion Media. Cells were exposed to each test chemical in duplicate and maintained in CO2 incubators for another 48 hours. Chemical plates were thawed to room temperature and 200x concentrations of treatment groups were prepared. 8-point conentration-reponse curves were made with the highest exposure at 100 uM, followed by half-log dilutions, all in 0.5% DMSO. Each test plate contained variouse controls, induction positive controls (1mM phenobarbital), cytotoxicity positive controls ([…] aflatoxin B1), vehicle controls (0.5% DMSO), and total lysis controls (0.5% DMSO). Cell morphology images were taken using an Essen IncuCyte FLR automated microscope, with six 96-well plates imaged in about 24 minutes. Images were captured and exported and JPEG files. Spent culture media was transfered to black-well plates for the LDH assay, and remaining media was sorted at -80 C for later use. Cells were treated with RLT buffer and frozen until shipped for gene expression analysis. Total RNA was isolated from the cell suspension in 75 uL of Buffer RLT (Qiagen, Germantown, MD 20874) by Quintiles/Expression Analysis (Durham, NC) using a custom isolation procedure. Total RNA from each plate well was transferred to a preamplification plate. Fluidigm's 96.96 Dynamic ArrayTM (Fluidigm, Amsterdam, the Netherlands) technology was used for gene expression analyses by quantitative reverse transcription polymerase chain reaction (qRT-PCR, performed by Quintiles/Expression Analysis, Durham, NC)89. Standard TaqManTM Assays (Applied Biosystems/ThermoFisher Scientific, Foster City, CA) were used to assess the expression of 93 genes selected based on their selectivity and sensitivity to important hepatic receptors known to be modulated by environmental chemicals; importance in human hepatocyte functionality; and hepatotoxicity. […]

Chain of Cytochrome P450 3A4 (Homo sapiens) (P08684 whole entry, looked up): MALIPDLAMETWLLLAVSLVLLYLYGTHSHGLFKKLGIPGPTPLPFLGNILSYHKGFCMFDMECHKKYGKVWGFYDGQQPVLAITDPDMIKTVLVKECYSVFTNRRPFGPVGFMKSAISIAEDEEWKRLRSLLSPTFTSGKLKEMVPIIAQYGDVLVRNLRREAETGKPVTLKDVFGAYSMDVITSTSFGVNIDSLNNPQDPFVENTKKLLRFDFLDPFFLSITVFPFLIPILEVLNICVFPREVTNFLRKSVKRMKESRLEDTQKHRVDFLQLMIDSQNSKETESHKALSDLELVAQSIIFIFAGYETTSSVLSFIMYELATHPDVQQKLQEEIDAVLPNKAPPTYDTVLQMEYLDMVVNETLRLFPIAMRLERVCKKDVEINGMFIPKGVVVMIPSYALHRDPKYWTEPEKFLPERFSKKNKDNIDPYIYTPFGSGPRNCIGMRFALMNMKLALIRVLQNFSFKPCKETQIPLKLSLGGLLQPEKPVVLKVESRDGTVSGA

Row | SMILES | AC50 | outcome
1 | CCN1CCC2(CC1)COc1cc3c(cc12)N(C(=O)c1ccc(-c2ccc(-c4nnc(C)o4)cc2C)cc1)CC3 | 28 µM (active) | 
2 | CCOP(=S)(OCC)SCSP(=S)(OCC)OCC | 12.5 µM (active) | 
3 | CC(C)(OO)c1ccccc1 |  | inactive
4 | CCC(C)(C)c1ccc(O)c(C(C)(C)CC)c1 |  | inactive
5 | O=C(Nc1ccc2[nH]ccc2c1)c1cc2cc(F)ccc2n1Cc1cccc(F)c1 | 83.5 µM (active) | 
6 | NC(=O)O |  | inactive
7 | O=[N+]([O-])c1ccc(O)c([N+](=O)[O-])c1 | 22.2 µM (active) | 
8 | CC(=O)[O][Hg][c]1ccccc1 | 3.76 µM (active) | 
9 | CC(C)(C)c1cc(O)ccc1O |  | inactive
10 | C[C@]12CCC(=O)C[C@@H]1CC[C@@H]1[C@@H]2CC[C@]2(C)[C@@H](O)CC[C@@H]12 |  | inactive
11 | O=C1C2(Cl)C3(Cl)C4(Cl)C(Cl)(Cl)C5(Cl)C3(Cl)C1(Cl)C5(Cl)C24Cl (stereo not given) |  | inactive
12 | Oc1cccc2cccnc12 |  | inactive
13 | CN(C)N=O |  | inactive
14 | CC(C)(C)CC(C)(C)c1ccc(O)cc1 |  | inactive
15 | Cc1ccccc1N |  | inactive
16 | ClCC(Cl)CCl |  | inactive
17 | O=C(O)C(F)(F)C(F)(F)C(F)(F)C(F)(F)C(F)(F)C(F)(F)C(F)(F)C(F)(F)C(F)(F)C(F)(F)F |  | inactive
18 | ClC1(Cl)C2(Cl)C3(Cl)C4(Cl)C(Cl)(Cl)C5(Cl)C3(Cl)C1(Cl)C5(Cl)C24Cl (stereo not given) | 4.01 µM (active) | 
19 | COc1cc(-c2ccc(N)c(OC)c2)ccc1N | 19.9 µM (active) | inactive
20 | CC(C)(c1ccccc1)c1ccc(O)c(C(C)(C)c2ccccc2)c1 | 12.3 µM (active) | 
21 | CCOP(=S)(OCC)Oc1nc(Cl)c(Cl)cc1Cl | 37.2 µM (active) | 
22 | O=c1[nH]c(=O)[nH]c(=O)[nH]1 |  | inactive
23 | CC12CC1(C)C(=O)N(c1cc(Cl)cc(Cl)c1)C2=O (stereo not given) | 5.34 µM (active) | 
24 | CCCCCCCCc1ccc(O)cc1 |  | inactive
25 | C=C(C)C(=O)[O][Sn]([CH2]CCC)([CH2]CCC)[CH2]CCC | 2.52 µM (active) | 
26 | O=C(O)C(F)(F)C(F)(F)C(F)(F)C(F)(F)C(F)(F)C(F)(F)F |  | inactive
27 | O=C(O)C(Cl)(Cl)Cl |  | inactive
28 | Cn1sc(Cl)cc1=O |  | inactive
29 | C=CC(=O)OCCCCCC(C)C |  | inactive
